Here are results for 27 compounds from PubChem BioAssay (NCATS).

“And” between values parts separate entries of the source, which are not always exact repeats. Equal entries are not always repeated. Results filed as inconclusive are left out. A number with no mark means an inactive call. The source made the active and inactive calls. Unless noted, the call rests on the fitted dose curve; in most records, active means well fitted curve in either direction with a large enough effect (not every such curve was filed as active); inconclusive means small, poorly fitted or top-dose-only effect, or another doubt; inactive means flat fitted curve, though single readings scatter.

Assay [1] in a line: NFAT Signaling Pathway (AID 444).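 Further: carbachol stimulus at about its EC50 of 1 µM final; on the % scale 0 is the no-effect control and ±100 the full control effect.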 To be noted: Jurkat NFAT-bla M1, carbachol, beta-lactamase ratio, 5 h. The gist of the method:
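Jurkat cells carrying an NFAT-driven β-lactamase reporter and co-transfected muscarinic M1 receptor were treated with compound plus carbachol (1 uM final, an EC50 level) for 5 h at 37 °C. CCF4 loading followed for 1 h at RT; 460/530 nm ratio gave %activity.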

Assay [2] can be described thus: AP1 Signaling Pathway (AID 357). Further: on the % scale 0 is the no-effect control and ±100 the full control effect. The note with it: ME-180 (cervical carcinoma) AP-1-bla reporter, EGF-induced, beta-lactamase ratio, 5 h; series mostly up to 17.2 µM. The gist of the method:
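AP-1-bla ME-180 cells with beta-lactamase reporter under AP-1 response element, stimulated with EC50 EGF; compounds titrated, 5 hours at 37 degrees Celsius. CCF4 read at 460/530 nm ratio; positive and negative modulators judged by AC50.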

The nature of assay [3]: Cell Viability - BJ (AID 421; calls by dose curve;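 further: potency means the concentration at half of the fitted maximal effect; cells exposed to compound for 40 hours at 37 °C before readout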). The note with it: BJ fibroblast viability, qHTS. The gist of the method: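 Quantitative HTS: ATP depletion in BJ cells after 40 hr compound exposure in complete culture medium, detected with CellTiter-Glo; AC50 from standard Hill fits.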
Background: In qHTS, concentration-response curves come from the screen itself.

The nature of assay [4]: Cell Viability - Hek293 (AID 427;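 active means compounds whose dose-response curve shows a full or clear partial loss of cell viability, called from curve shape rather than a numeric limit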;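 further: potency means the concentration at half of the fitted maximal effect; cells exposed to compound for 40 hours at 37 °C before reading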). To be noted: qHTS. The gist of the method: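 AC50 values derive from Hill-modelled concentration-response of ATP-based luminescence, normalized between DMSO-only and 100 uM tamoxifen controls. Cells were exposed in complete culture medium for 40 hr at 37 °C before detection.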
Assay [5] can be described thus: Cell Viability - HepG2 (AID 433; calls by dose curve;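 further: potency means the concentration at half of the fitted maximal effect; potency for ATP loss meaning cytotoxicity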). The note with it: qHTS. The gist of the method:
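Cytotoxicity read as ATP loss (CellTiter-Glo luminescence) after 40 hr compound exposure of HepG2, 1500 cells/well, 37 °C. AC50 by Hill equation; 0% set by DMSO, 100% inhibition by 100 uM tamoxifen.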

Assay [6] in a line: Cell Viability - MRC5 (AID 434; calls by dose curve;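 further: potency means the concentration at half of the fitted maximal effect; potency reflects cytotoxicity seen as loss of intracellular ATP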). To be noted: MRC5 lung fibroblast viability, qHTS. The gist of the method:
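MRC5 normal human lung fibroblasts (1500/well) were treated with compounds for 40 hr at 37 °C in complete medium, and viable cells were measured as intracellular ATP by CellTiter-Glo luminescence. AC50 came from Hill fits, normalized to DMSO and 100 uM tamoxifen.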

Assay [7] is described as follows: Cell Viability - SK-N-SH (AID 435; calls by dose curve; further: potency means the concentration at half of the fitted maximal effect). The note with it: SK-N-SH neuroblastoma cell viability qHTS. The gist of the method:
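qHTS cytotoxicity: CellTiter-Glo ATP luminescence after 40 h compound exposure of human neuroblastoma SK-N-SH cells at 37 °C. AC50 derived by Hill-equation fitting, with DMSO as basal and 100 uM tamoxifen as full inhibition.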

In assay [8] the target is Cytochrome P450 1A2 (Homo sapiens) (UniProt P05177). The assay can be described thus: p450-cyp1a2 (AID 410; calls by dose curve; further: potency means the concentration at half of the fitted maximal effect;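 on activity change, negative = inhibition: -100% = full effect of reference inhibitor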). The note with it: recombinant CYP1A2, luciferin-ME demethylation, luminescence; series mostly up to 25.6 µM. The gist of the method: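 20nM CYP1A2 with 100uM Luciferin-ME (at Km) in 100mM KPO4; compound preincubated 10 min, NADPH regeneration added, 60 min at room temperature. Luciferin quantified by luminescence after detection reagent; normalized to 57 uM furafylline.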
Cytochrome P450 1A2 (Homo sapiens), sequence (P05177 whole entry, looked up): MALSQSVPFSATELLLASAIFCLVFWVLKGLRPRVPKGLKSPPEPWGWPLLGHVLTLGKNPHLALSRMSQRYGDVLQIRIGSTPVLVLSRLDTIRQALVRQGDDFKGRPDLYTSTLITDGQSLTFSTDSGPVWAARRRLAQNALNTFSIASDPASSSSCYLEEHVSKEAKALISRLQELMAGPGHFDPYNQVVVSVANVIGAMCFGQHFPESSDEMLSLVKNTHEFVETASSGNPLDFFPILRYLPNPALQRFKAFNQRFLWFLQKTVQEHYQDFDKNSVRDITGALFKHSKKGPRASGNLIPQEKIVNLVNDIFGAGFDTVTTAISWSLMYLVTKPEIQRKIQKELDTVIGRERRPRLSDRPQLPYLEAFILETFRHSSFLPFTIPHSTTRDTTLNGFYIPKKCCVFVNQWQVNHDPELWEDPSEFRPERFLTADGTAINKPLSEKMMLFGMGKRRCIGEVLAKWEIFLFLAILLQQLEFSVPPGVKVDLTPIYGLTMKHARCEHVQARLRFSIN

Assay [9] in a line: Cell Viability - Jurkat (AID 426;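 active means dose-dependent loss of cell ATP signal giving a full or clear fitted curve, ranked by lower potency value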; further: potency means the concentration at half of the fitted maximal effect). To be noted: qHTS. The gist of the method: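 Jurkat (Clone E6-1) cells, 5000/well in complete medium, exposed to compounds for 40 hr at 37C; intracellular ATP measured by CellTiter-Glo luminescence after 20 min at room temperature. AC50 from Hill fits.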
Setting [10] is: at 17.2 µM (top of the series) unless noted.

Regarding `Nc1ccc(S(=O)(=O)Nc2cnc3ccccc3n2)cc1`, the activity change, negative = inhibition in assay [1] (at 7.69 µM (top of the series)) was -24.5%; in [1] (at 17.2 µM (top of the series)), -5.07%.

For `CC(C)(C)NCC(O)COc1cccc2c1C[C@H](O)[C@H](O)C2` (some centres not stated), the outcome in [2] was inactive. For the same compound, in assay [1] (setting [10]), the activity change, negative = inhibition is 1.44%.

As for `C=C[C@H]1CN2CC[C@H]1C[C@@H]2[C@@H](O)c1ccnc2ccc(OC)cc12`, the Potency in assay [3], in assay [4], in [5], in [6] and in assay [7] was over 92 µM each time.

As for `CCCCN1C[C@H](O)[C@@H](O)[C@H](O)[C@H]1CO`, in [2], the result was inactive. The activity change, negative = inhibition in assay [1] (setting [10]) was 14.7%.

On to `CCOC(=O)Nc1ccc2c(c1)N(C(=O)CCN1CCOCC1)c1ccccc1S2`, for which, in assay [8], the Potency result was “inactive”.

`c1ccc(CC2=NCCN2)cc1`: the outcome in assay [2] was inactive. Moreover, the activity change, negative = inhibition in assay [1] (setting [10]) was -12.4%.

As for `CN(C)CCOC(=O)C(c1ccccc1)C1(O)CCCC1` (configuration not stated), in assay [2], the result was inactive. In addition, in [1] (setting [10]), the activity change, negative = inhibition is -76.1% (active).

On to `O=C(O)CCC(=O)Nc1ccc(S(=O)(=O)Nc2nccs2)cc1`, for which the outcome in [2] was inactive. In addition, the activity change, negative = inhibition in [1] (setting [10]) is 4.24% and -25.1%.

As to `CC[N+](C)(CC)CCOC(=O)C(O)(c1ccccc1)C1CCCCC1` (configuration not stated), the result in assay [2] was inactive. For the same compound, the activity change, negative = inhibition in assay [1] (setting [10]) was -95.5% (active).

Consider `O=C(O)CCNC(=O)c1ccccc1`, for which the result in assay [2] was inactive. The activity change, negative = inhibition in assay [1] (setting [10]) was 3.54%.

In the case of `CCOc1ccccc1C(N)=O`, the Potency in assay [3], in [9], in assay [4], in assay [5], in [6] and in assay [7] was over 92 µM in each case.

For `Oc1ccc(Cl)cc1Cc1cc(Cl)ccc1O`, the Potency in assay [4] is 37.4 µM (active); in assay [5], 40.6 µM (active).

In the case of `COc1cc(NS(=O)(=O)c2ccc(N)cc2)ncn1`, in [2], the outcome was inactive. The activity change, negative = inhibition in assay [1] (setting [10]) was -5.57% and -24.6% and -2.19%.

Consider `O=C(O)c1ccc(S(=O)(=O)N(Cl)Cl)cc1`, for which the Potency in assay [3], in assay [4], in [5], in assay [6] and in [7] was over 92 µM throughout.

In the case of `OC[C@H]1O[C@@H]2O[C@H]3[C@H](O)[C@@H](O)[C@@H](O[C@H]4[C@H](O)[C@@H](O)[C@@H](O[C@H]5[C@H](O)[C@@H](O)[C@@H](O[C@H]6[C@H](O)[C@@H](O)[C@@H](O[C@H]7[C@H](O)[C@@H](O)[C@@H](O[C@H]8[C@H](O)[C@@H](O)[C@@H](O[C@H]1[C@H](O)[C@H]2O)O[C@@H]8CO)O[C@@H]7CO)O[C@@H]6CO)O[C@@H]5CO)O[C@@H]4CO)O[C@@H]3CO`, the Potency in assay [3], in assay [9], in assay [4], in assay [5], in [6] and in [7] was over 92 µM throughout.

As for `NC(=O)c1ccccc1O`, the Potency in assay [3], in assay [9], in assay [4], in assay [5], in assay [6] and in assay [7] was over 92 µM throughout.

Turning to `CC(C)(C)NC[C@H](O)COc1nsnc1N1CCOCC1`, in assay [2], the result was inactive. Also, the activity change, negative = inhibition in assay [1] (at 17.2 µM (top of the series)) is 1.16% and 3.92%; in assay [1] (at 38 µM (top of the series)), -1.27%.

With `CC(=O)OC[C@H]1O[C@@H](n2ncc(=O)[nH]c2=O)[C@H](OC(C)=O)[C@@H]1OC(C)=O`, the outcome in assay [2] was inactive. In addition, in [1] (setting [10]), the activity change, negative = inhibition was -22.9%.

For the compound `CCCCc1cc2ccccc2c(OCCN(C)C)n1`, the Potency in assay [8] is 0.0794 µM (active).

For the compound `COc1cc([C@H]2Oc3cc([C@H]4Oc5cc(O)cc(O)c5C(=O)[C@@H]4O)ccc3O[C@@H]2CO)ccc1O`, the Potency in assay [3], in assay [4], in assay [5], in [6] and in assay [7] was over 92 µM each time.

As to `CC(O)Cn1cnc2c1c(=O)n(C)c(=O)n2C` (configuration not stated), in [2], the result was inactive. Besides, the activity change, negative = inhibition in [1] (setting [10]) is 10.8%.

Consider `CC(=O)O[C@]1(C(C)=O)CC[C@H]2[C@@H]3C=C(Cl)C4=CC(=O)CC[C@]4(C)[C@H]3CC[C@@]21C`, for which the outcome in [2] was inactive. The activity change, negative = inhibition in assay [1] (setting [10]) is -29%.

As for `COc1ccc(C(=O)c2ccccc2O)c(O)c1`, in assay [2], the result was inactive. In addition, the activity change, negative = inhibition in assay [1] (setting [10]) was -15.7%.

Turning to `CNCCc1ccccn1`, the Potency result in [8] was “inactive”. The activity change, negative = inhibition in [1] (setting [10]) is -6.53%.

For the compound `C[N+]12CCC(CC1)C(OC(=O)C(O)(c1ccccc1)c1ccccc1)C2` (configuration not stated), in [2], the result was inactive. Moreover, the activity change, negative = inhibition in assay [1] (setting [10]) is -83.7% (active).

On to `C/C=C/c1ccc(O)c(OC)c1`, for which the Potency in assay [3], in [9], in assay [4], in assay [5], in [6] and in [7] was over 92 µM each time.

As to `COc1ccccc1N1CCN(CCCCNC(=O)c2ccc(-c3ccc(C(C)=O)cc3)cc2)CC1`, the Potency in assay [8] is 25.1 µM (active).
